This is an account of results in PubChem BioAssay.

Unmarked numbers belong to inactive results. For some of these results: Entries with a potency or affinity are not part of this list. Calls of active or inactive are those of the source. Unless noted, how the calls were made is not given here.

Assay [1] can be described thus: antimalarial activity against Dd2 strain (AID 2302;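 active means growth inhibition above 50% at the single 2 µM test dose, taken to imply half-maximal potency below 2 µM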;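 further: 0% = DMSO untreated growth and 100% = chloroquine plus artemisinin killed control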). Conditions: P. falciparum Dd2 in RBCs, LDH growth readout, 72 h; at 2 µM; active compounds read high.
Assay [2] is described as follows: HepG2 cytotoxicity, primary screen, cytotoxicity control for P. falciparum antimalarial project, cell-based, ATP luminescence (AID 2303;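 active means inhibition above 50%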;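 further: 0% = DMSO wells and 100% = digitonin-killed cells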). The following applies: HepG2 viability, 24-48 h, at 10 µM, active compounds read high.
For assay [3], the target named is L-lactate dehydrogenase (Plasmodium falciparum (isolate CDC / Honduras)) (UniProt Q27743). Nature of the assay: PfLDH activity inhibition – cell lysate, 3D7 strain, counter-screen for P. falciparum growth inhibition project (AID 2304).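 Further: 0% = vehicle and 100% = reference inhibitor.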 Conditions: P. falciparum 3D7 crude extract, LDH APAD/NBT absorbance; at 2 µM; active compounds read high. For orientation: A counterscreen serves to expose hits that act by an unwanted route or on another target.
Sequence of L-lactate dehydrogenase (Plasmodium falciparum (isolate CDC / Honduras)) (Q27743 whole entry, looked up): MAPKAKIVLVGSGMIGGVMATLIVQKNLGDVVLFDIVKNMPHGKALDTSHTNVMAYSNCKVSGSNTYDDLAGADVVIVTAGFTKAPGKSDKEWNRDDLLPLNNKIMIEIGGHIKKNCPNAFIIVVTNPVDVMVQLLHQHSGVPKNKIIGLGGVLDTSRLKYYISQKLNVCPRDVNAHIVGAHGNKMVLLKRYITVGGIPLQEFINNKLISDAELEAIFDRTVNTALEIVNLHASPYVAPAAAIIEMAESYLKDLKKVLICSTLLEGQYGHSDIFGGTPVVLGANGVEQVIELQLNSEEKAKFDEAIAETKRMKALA

The nature of assay [4]: inhibition of 3D7 malaria parasite growth – strain 3D7 (AID 2306).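 Further: 0% = DMSO wells and 100% = chloroquine plus artemisinin control wells.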 The following applies: P. falciparum 3D7 erythrocytic growth, LDH absorbance, 72 h; at 2 µM; active compounds read high.
Assay [5] addresses Calcium-dependent protein kinase 1 (Plasmodium falciparum (isolate 3D7)) (UniProt P62344). In words: PfCDPK1 kinase inhibitors, biochemical, TCAMS library (AID 1159585; cut-off not given, nearly all actives have IC50 up to about 0.98 µM;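 further: inhibitors leave more ATP so luminescence rises with inhibition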). Conditions: recombinant PfCDPK1, Kinase-Glo ATP depletion luminescence. For orientation: Kinase-Glo reads ATP consumption through a luciferase reaction.
The target in assay [6] is Plasmodium falciparum protein kinase 6 (PK6, PF3D7_1337100) (UniProt Q8IDW1). In words: PfPK6 kinase inhibitors, biochemical, TCAMS library (AID 1159586). The following applies: recombinant PfPK6, Kinase-Glo ATP depletion luminescence.
Sequence of Plasmodium falciparum protein kinase 6 (PK6, PF3D7_1337100) (Q8IDW1 1-305): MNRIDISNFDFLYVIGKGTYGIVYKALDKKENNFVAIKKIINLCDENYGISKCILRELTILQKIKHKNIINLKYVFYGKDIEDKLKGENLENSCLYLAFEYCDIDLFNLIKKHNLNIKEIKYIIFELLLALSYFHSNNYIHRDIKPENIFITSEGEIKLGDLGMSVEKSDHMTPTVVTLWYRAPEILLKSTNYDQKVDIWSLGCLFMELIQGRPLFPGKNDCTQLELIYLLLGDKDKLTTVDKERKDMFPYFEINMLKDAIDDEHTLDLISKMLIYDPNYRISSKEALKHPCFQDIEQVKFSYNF
The target of assay [7] is Protein kinase 7 (PK7), Plasmodium falciparum 3D7 (PF3D7_0213400) (UniProt Q7YTF7). Nature of the assay: inhibition of Plasmodium PK7 catalytic activity – biochemical, TCAMS antimalarial set, Kinase-Glo luminescence (AID 1159587). Conditions: recombinant PfPK7, Kinase-Glo ATP depletion luminescence.
Sequence of Protein kinase 7 (PK7), Plasmodium falciparum 3D7 (PF3D7_0213400) (Q7YTF7 1-343): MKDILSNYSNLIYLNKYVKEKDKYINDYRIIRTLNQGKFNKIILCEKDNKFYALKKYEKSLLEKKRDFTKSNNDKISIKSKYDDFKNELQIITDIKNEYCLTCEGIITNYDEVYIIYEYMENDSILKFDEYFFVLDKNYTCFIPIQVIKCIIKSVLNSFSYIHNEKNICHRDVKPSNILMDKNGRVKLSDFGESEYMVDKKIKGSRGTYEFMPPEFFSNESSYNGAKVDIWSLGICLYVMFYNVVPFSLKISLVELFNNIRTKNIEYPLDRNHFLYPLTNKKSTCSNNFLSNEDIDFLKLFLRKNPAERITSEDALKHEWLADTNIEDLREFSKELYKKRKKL
The target in assay [8] is Calcium-dependent protein kinase 4 (Plasmodium falciparum (isolate 3D7)) (UniProt Q8IBS5). Nature of the assay: PfCDPK4 kinase inhibitors, biochemical, TCAMS library (AID 1159588; cut-off not given, nearly all actives have IC50 up to about 0.91 µM). Conditions: recombinant PfCDPK4, Kinase-Glo ATP depletion luminescence.
Sequence of Calcium-dependent protein kinase 4 (Plasmodium falciparum (isolate 3D7)) (Q8IBS5 whole entry, looked up): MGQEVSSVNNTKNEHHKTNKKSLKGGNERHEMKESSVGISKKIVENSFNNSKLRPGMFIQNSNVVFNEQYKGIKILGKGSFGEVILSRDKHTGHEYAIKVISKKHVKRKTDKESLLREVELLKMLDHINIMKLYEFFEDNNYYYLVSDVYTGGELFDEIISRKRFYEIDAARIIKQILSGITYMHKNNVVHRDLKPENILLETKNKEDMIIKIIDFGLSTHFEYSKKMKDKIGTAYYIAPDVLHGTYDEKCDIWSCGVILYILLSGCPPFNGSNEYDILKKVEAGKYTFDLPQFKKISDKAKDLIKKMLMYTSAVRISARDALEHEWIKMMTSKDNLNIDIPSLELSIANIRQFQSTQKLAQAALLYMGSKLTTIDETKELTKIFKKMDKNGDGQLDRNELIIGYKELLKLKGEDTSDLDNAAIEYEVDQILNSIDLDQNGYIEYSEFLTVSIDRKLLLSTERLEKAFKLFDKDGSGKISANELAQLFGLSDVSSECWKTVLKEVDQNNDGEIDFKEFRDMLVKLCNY

Sequence of Calcium-dependent protein kinase 1 (Plasmodium falciparum (isolate 3D7)) (P62344 whole entry, looked up): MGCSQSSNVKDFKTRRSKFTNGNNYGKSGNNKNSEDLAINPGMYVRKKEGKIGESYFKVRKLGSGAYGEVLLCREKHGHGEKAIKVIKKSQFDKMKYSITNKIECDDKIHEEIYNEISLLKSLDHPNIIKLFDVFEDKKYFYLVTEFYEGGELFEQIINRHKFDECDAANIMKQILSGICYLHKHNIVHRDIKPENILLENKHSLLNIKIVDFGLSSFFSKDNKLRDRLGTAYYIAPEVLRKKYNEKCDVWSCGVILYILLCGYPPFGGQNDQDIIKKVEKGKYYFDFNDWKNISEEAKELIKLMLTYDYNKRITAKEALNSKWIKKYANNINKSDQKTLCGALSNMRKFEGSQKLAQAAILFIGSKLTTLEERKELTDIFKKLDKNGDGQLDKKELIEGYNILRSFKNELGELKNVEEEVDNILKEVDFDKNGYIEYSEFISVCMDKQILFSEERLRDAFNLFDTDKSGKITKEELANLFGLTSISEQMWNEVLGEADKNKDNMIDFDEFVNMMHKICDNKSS

`COc1ccc(-c2cnc(N)c(-c3nc4ccc(Br)cc4[nH]3)c2)cc1`: the growth inhibition in assay [1] was 3%; in assay [4], 100% (active). The inhibition – broadly, the change of the read-out against control, counted positive when it falls – in assay [2] is 42%; in assay [3], 2%. The outcome in assay [5], in assay [6], in assay [7] and in assay [8] was inactive.

Regarding `CS(=O)(=O)Nc1cccc(-c2cnc3[nH]cc(-c4ccc(C(=O)O)cc4)c3c2)c1`, the growth inhibition was 82% (active) in assay [1] and 98% (active) in assay [4]. In addition, the inhibition in assay [2] was -11%; in assay [3] it was 0%. In addition, the result in assay [5], in assay [6], in assay [7] and in assay [8] was inactive.

On to `CS(=O)(=O)N(c1cccc(F)c1)c1cc(C(=O)N[C@@H](Cc2ccccc2)[C@H](O)CNCc2cccc(C(F)(F)F)c2)cc(N2CCCC2=O)c1`, for which the growth inhibition in assay [1] was 92% (active); in assay [4] it was 98% (active). Also, the values for the inhibition in assay [2] and in assay [3] were 14% and 1%, respectively. Further, the result in assay [5], in assay [6], in assay [7] and in assay [8] was inactive.

Take `COc1cc(Cc2cnc(N)nc2N)cc(OCCCN2C(=O)c3ccccc3C2=O)c1OC`: the growth inhibition was -3% in assay [1] and 96% (active) in assay [4]. Moreover, the inhibition is -1% in assay [2] and 1% in assay [3]. The result in assay [5], in assay [6], in assay [7] and in assay [8] was inactive.

For the compound `N#Cc1ccc(C=NNc2nc3ccccc3[nH]2)cc1`, the growth inhibition in assay [1] was 71% (active); in assay [4] it was 101% (active). The inhibition in assay [2] is -4%; in assay [3] it was 3%. Further, the result in assay [5], in assay [6], in assay [7] and in assay [8] was inactive.

As to `CN(Cc1ccccc1)C(=O)c1nn(CCCN2CCC(N3CCCC3)CC2)cc1-c1ccc(Cl)c(Cl)c1`, the growth inhibition in assay [1] was 66% (active); in assay [4], 102% (active). The figures for the inhibition in assay [2] and in assay [3] were 43% and 0%, respectively. Also, the outcome in assay [5], in assay [6], in assay [7] and in assay [8] was inactive.

As for `O=C(CNc1ccc(Cl)c(S(=O)(=O)N2CCCC2)c1)Nc1ccc(Br)cc1F`, the growth inhibition in assay [1] is 97% (active); in assay [4], 99% (active). The inhibition is 18% in assay [2] and 4% in assay [3]. For the same compound, the result in assay [5], in assay [6], in assay [7] and in assay [8] was inactive.

As to `CCC(CC)NCc1c(O)ccc2c(CNC(CC)CC)c(O)ccc12`, the growth inhibition in assay [1] was 94% (active); in assay [4], 100% (active). Moreover, the inhibition was 4% in assay [2] and 0% in assay [3]. Besides, the result in assay [5], in assay [6], in assay [7] and in assay [8] was inactive.

With `FC(F)(F)c1ccc2nc(-c3cccc(-c4cccc(CNCCN5CCNCC5)c4)c3)[nH]c2c1`, the figures for the growth inhibition in assay [1] and in assay [4] were 18% and 92% (active), respectively. The results for the inhibition in assay [2] and in assay [3] were 29% and 4%, respectively. The result in assay [5], in assay [6], in assay [7] and in assay [8] was inactive.

With `CC(=O)c1cccc(NC(=O)C2c3ccccc3C(=O)N(CC(C)C)C2c2cccs2)c1` (stereo not given), the growth inhibition in assay [1] and in assay [4] was 100% (active) throughout. Further, the inhibition is 11% in assay [2] and -2% in assay [3]. Besides, the outcome in assay [5], in assay [6], in assay [7] and in assay [8] was inactive.

With `CCCC(C)Nc1nc(C)cc(N[C@@H](CC(C)C)C(=O)NCCc2ccccc2)n1` (stereo not given in full), the growth inhibition in assay [1] is 51% (active); in assay [4] it was 96% (active). Further, the inhibition in assay [2] was 9%; in assay [3], -2%. The outcome in assay [5], in assay [6], in assay [7] and in assay [8] was inactive.

With `COc1ccc(Nc2nc(NCc3ccco3)c3ccccc3n2)cc1`, the growth inhibition was 76% (active) in assay [1] and 99% (active) in assay [4]. For the same compound, the inhibition is 38% in assay [2] and -4% in assay [3]. The result in assay [5], in assay [6], in assay [7] and in assay [8] was inactive.

In the case of `FC(F)(F)COc1ccc(CCNCCCCNCCc2ccc(OCC(F)(F)F)c3ccccc23)c2ccccc12`, the growth inhibition in assay [1] was 70% (active); in assay [4], 99% (active). The inhibition in assay [2] was 100% (active); in assay [3], 4%. The result in assay [5], in assay [6], in assay [7] and in assay [8] was inactive.

Turning to `Cc1ccc(NC(=O)c2ccc(CN3CCCN(Cc4cccc(O)c4)CC3)cc2)cc1C`, the results for the growth inhibition in assay [1] and in assay [4] were 25% and 98% (active), respectively. Moreover, the inhibition in assay [2] was 33%; in assay [3], 4%. In addition, the outcome in assay [5], in assay [6], in assay [7] and in assay [8] was inactive.

Take `CCC(CC)n1c(C)cc2c3c(N)nc(N)nc3ccc21`: the growth inhibition in assay [1] and in assay [4] was 95% (active) in each case. Moreover, the figures for the inhibition in assay [2] and in assay [3] were 61% (active) and 1%, respectively. In addition, the outcome in assay [5], in assay [6], in assay [7] and in assay [8] was inactive.

With `CC1(C)N=C(N)NC(NOCc2ccc(Cl)c(Cl)c2)=N1`, the results for the growth inhibition in assay [1] and in assay [4] were 27% and 96% (active), respectively. Moreover, the figures for the inhibition in assay [2] and in assay [3] were 5% and 2%, respectively. Also, the result in assay [5], in assay [6], in assay [7] and in assay [8] was inactive.

On to `CCN1CCN(CCCNc2ccnc3cc(Cl)ccc23)CC1`, for which the results for the growth inhibition in assay [1] and in assay [4] were 77% (active) and 101% (active), respectively. The values for the inhibition in assay [2] and in assay [3] were 7% and 2%, respectively. For the same compound, the outcome in assay [5], in assay [6], in assay [7] and in assay [8] was inactive.

`Cc1ccc(CNC(=O)[C@H](Cc2ccccc2)Nc2ccnc(NCC3CCCCC3)n2)cc1`: the growth inhibition in assay [1] was 61% (active); in assay [4], 92% (active). Further, the inhibition in assay [2] is 84% (active); in assay [3] it was -2%. In addition, the result in assay [5], in assay [6], in assay [7] and in assay [8] was inactive.

On to `Cn1nc(-c2ccc(CNC3CCc4ccccc43)cc2)c2cnc(NCCCN3CCCC3)nc21` (stereo not given), for which the growth inhibition in assay [1] is 22%; in assay [4], 92% (active). In addition, the inhibition is 27% in assay [2] and -4% in assay [3]. For the same compound, the result in assay [5], in assay [6], in assay [7] and in assay [8] was inactive.

With `CCCCC(=O)Nc1ccc(Nc2nc(C)cc(N3CCCC3)n2)cc1`, the results for the growth inhibition in assay [1] and in assay [4] were 67% (active) and 101% (active), respectively. The values for the inhibition in assay [2] and in assay [3] were 38% and 4%, respectively. Moreover, the outcome in assay [5], in assay [6], in assay [7] and in assay [8] was inactive.
